PubChem BioAssay AID485314 (National Center for Advancing Translational Sciences (NCATS), 2010)
Among all 340,000 compounds or so, about 4,500 (1.3%) were called active. Entries that show only a call come without a potency. Inconclusive results (about 5%) are left out. This is one part of a sample in which actives are shown more often than they occur. Calls come from the whole dose curve; as a rule, active = well fitted inhibition curve with a large enough effect; inconclusive = small, poorly fitted or top-dose-only effect, or another doubt; inactive = no such curve, though single readings can be large or run the other way.

Biological target: DNA polymerase beta (Homo sapiens) (UniProt P06746)
Test: qHTS Assay for Inhibitors of DNA Polymerase Beta
Conditions: Pol beta primer extension/strand displacement, fluorescence kinetic; series mostly up to 114 µM
Method in brief: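 Kinetic readout of DNA synthesis with strand displacement by Pol beta. Compound and 10 nM enzyme sit 15 min at room temperature; 50 nM substrate starts the reaction, read immediately and at 10 min.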
Potency is the fitted concentration of half-maximal effect.

SMILES | Potency
O=C(Nc1ccc(OC(F)(F)F)cc1)C1CCCN(S(=O)(=O)c2ccc(Br)s2)C1 (stereo unspecified) | inactive
CCSc1ncnc2c(C#N)c3n(c12)CCCCC3 | inactive
Cc1ccc(Nc2cc(=O)n(C3CCCCC3)c(=O)[nH]2)cc1C | 56.2 µM (active)
CCn1c2ccccc2c2cc(CN3CCN(Cc4cccc(Cl)c4)CC3)ccc21 | inactive
Cc1ccc(NC(=O)CSc2nc(CSc3ccc(C)cc3)cc(=O)[nH]2)cc1 | inactive
COc1ccc(NC(=O)C(=O)NCc2ccco2)cc1 | inactive
Cc1ccc(/C=C/C(=O)Nc2ccc([N+](=O)[O-])c(NC(=O)/C=C/c3ccc(C)o3)c2)o1 | 11.2 µM (active)
O=C(NC1CCCCC1)C1CCCN(S(=O)(=O)c2ccc(Br)s2)C1 (stereo unspecified) | inactive
Cc1ccc(/C=C(\C#N)C(=O)Nc2cc(C)ccc2C)cc1 | inactive
N#Cc1ccsc1NC(=O)CN1CCCCC1 | inactive
COC(=O)c1ccccc1NC(=O)C1CCN(S(=O)(=O)c2cc(OC)ccc2OC)CC1 | inactive
Nc1nnnn1CC(=O)N/N=C/c1ccc(-c2cccc(Cl)c2)o1 | inactive
COc1ccc(-c2nc3ccc(C(=O)NCc4ccc(C)cc4)cc3nc2-c2ccc(OC)cc2)cc1 | inactive
CCOc1ccc(NC(=O)CSc2c3c(nc4ccccc24)CCCC3)cc1 | inactive
COc1ccc(C2(Nc3cccc(F)c3)C(=O)c3ccccc3C2=O)cc1 | inactive
Cc1cc(C)cc(NC(=O)c2cnc3sc(N4CCCC4)nn3c2=O)c1 | inactive
COc1ccc(OC)c(NC(=O)Cc2cccs2)c1 | 50.1 µM (active)
CC1CCN(S(=O)(=O)c2ccc3c(ccn3CCC(=O)NCc3ccc(N(C)C)cc3)c2)CC1 | inactive
COc1ccc(CCC(=O)NCCc2csc(-c3ccc(Cl)cc3)n2)cc1 | inactive
Cc1ccc(C2c3[nH]c4ccccc4c3CCN2C(=O)c2cccc(C)c2)cc1 (stereo unspecified) | inactive
COc1ccc(CCNc2nc3c(-c4cccc(F)c4)nnn3c3ccccc23)cc1OC | inactive
COc1cc(OC)c(C2C=C(C(=O)O)Nc3ncnn32)cc1OC (stereo unspecified) | inactive
CC(=O)c1sc2nc(SCC(=O)N3CCCCC3)[nH]c(=O)c2c1C | inactive
Cc1nn(Cc2ccccc2)c(Cl)c1C(=O)OC1CCOC1=O (stereo unspecified) | inactive
CCOc1ccc(NC(=O)c2ncoc2-c2ccco2)cc1 | inactive
O=C(NCc1ccco1)c1cccn2c(=O)c3c4c(sc3nc12)CCCC4 | 50.1 µM (active)
